In PubChem BioAssay (NCATS):
Records with an inconclusive call do not appear. A call without a number means that no potency is given here. Calls of active or inactive are those of the source. Unless noted, calls follow the shape of the dose curve; as a rule, active = well fitted curve in the direction sought with a large enough effect; inconclusive = small, poorly fitted or top-dose-only effect, or another doubt; inactive = no such curve, though single readings can be large; an effect the other way counts as inactive or inconclusive.

Key:
[1] = molecular target: Transient receptor potential cation channel subfamily V member 1 (Homo sapiens) (UniProt Q8NER1); assay: HTS Assay for Compounds that Act as Enhancers of the Vanilloid Receptor 1 (AID 488979)
Sequence of Transient receptor potential cation channel subfamily V member 1 (Homo sapiens) (Q8NER1 whole entry, looked up): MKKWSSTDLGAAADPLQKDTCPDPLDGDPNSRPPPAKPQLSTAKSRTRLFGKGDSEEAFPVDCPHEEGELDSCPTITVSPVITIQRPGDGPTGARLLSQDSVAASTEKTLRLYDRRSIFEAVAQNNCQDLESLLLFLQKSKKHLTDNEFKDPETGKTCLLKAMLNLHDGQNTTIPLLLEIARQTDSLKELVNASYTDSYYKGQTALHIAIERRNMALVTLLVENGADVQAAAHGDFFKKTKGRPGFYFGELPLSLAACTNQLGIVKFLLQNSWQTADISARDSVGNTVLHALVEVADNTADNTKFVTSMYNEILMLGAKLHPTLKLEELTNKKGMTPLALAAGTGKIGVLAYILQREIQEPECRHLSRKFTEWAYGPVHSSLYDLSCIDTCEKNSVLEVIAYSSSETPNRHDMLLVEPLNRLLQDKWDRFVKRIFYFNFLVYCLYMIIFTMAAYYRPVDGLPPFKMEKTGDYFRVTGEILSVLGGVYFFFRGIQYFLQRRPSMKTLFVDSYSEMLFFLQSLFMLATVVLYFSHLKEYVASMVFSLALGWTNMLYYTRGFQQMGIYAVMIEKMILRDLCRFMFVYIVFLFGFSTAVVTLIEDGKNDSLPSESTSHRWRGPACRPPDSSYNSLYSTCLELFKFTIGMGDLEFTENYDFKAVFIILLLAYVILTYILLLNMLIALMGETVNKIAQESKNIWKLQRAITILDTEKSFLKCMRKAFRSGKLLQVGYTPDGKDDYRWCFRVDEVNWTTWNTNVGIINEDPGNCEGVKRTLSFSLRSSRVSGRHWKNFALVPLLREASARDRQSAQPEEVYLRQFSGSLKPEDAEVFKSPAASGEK
In short: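 Calcium influx kinetics via Fluo-8 (480/520 nm) in TRPV1-expressing cells, 2000/well cultured overnight at 35.5C. Compound-alone read 3 min (agonist phase), followed by EC20 capsaicin challenge for 2 min (enhancer phase).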

[2] = molecular target: Thyrotropin receptor (Homo sapiens) (UniProt P16473); assay: qHTS Assay for Antagonists of the Thyroid Stimulating Hormone Receptor (AID 488980); also: series mostly up to about 58 µM
Sequence of Thyrotropin receptor (Homo sapiens) (P16473 whole entry, looked up): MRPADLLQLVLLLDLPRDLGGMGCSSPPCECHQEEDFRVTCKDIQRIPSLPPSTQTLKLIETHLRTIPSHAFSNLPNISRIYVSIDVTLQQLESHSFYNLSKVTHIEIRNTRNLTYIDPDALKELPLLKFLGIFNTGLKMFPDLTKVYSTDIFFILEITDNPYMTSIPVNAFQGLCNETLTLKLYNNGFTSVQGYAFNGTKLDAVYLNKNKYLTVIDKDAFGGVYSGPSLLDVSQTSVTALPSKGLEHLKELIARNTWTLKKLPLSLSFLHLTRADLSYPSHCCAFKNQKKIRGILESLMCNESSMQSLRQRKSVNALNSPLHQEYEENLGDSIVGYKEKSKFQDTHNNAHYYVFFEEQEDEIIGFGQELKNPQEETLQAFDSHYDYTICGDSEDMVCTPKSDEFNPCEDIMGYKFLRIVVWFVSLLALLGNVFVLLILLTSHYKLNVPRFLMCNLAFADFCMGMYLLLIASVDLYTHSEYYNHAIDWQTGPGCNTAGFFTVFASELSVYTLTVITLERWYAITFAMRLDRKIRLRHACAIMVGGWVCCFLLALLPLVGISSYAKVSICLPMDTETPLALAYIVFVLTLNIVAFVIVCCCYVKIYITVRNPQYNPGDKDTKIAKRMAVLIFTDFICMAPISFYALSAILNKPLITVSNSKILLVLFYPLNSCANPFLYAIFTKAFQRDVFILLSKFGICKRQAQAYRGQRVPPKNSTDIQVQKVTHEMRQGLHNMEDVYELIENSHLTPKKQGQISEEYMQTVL
In short: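 TSHR-HEK293 cells; 70 uM RO 20-1724 PDE inhibitor; compound + EC80 TSH (4 nM final); anti-cAMP cryptate antibody/cAMP-d2 in lysis buffer, 30 min RT; HTRF 665/620 nm read.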

[3] = molecular target: D(1A) dopamine receptor (Homo sapiens) (UniProt P21728); assay: HTS Assay for Allosteric Agonists of the Human D1 Dopamine Receptor: Primary Screen for Agonists (AID 488981); also: potency is read from the fitted curve at half-maximal effect
In short: (§1)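 Calcium flux in an inducible, force-coupled HEK293 Trex D1 line (overnight at 30 C): agonist mode is the 180 s kinetic read after compound; potentiator mode is the following 180 s read after dopamine at EC20.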

[4] = molecular target: D(1A) dopamine receptor (Homo sapiens) (UniProt P21728); assay: HTS Assay for Allosteric Agonists of the Human D1 Dopamine Receptor: Primary Screen for Potentiators (AID 488982); also: potency is read from the fitted curve at half-maximal effect
In short: as §1

[5] = molecular target: D(1A) dopamine receptor (Homo sapiens) (UniProt P21728); assay: HTS Assay for Allosteric Agonists of the Human D1 Dopamine Receptor: Primary Screen for Antagonists (AID 488983);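 also: calcium flux response to an EC80 dopamine challenge measured with no-wash dye; nearly all actives have a fitted effect of over 65% in size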; also: potency is read from the fitted curve at half-maximal effect
In short: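 Tetracycline-induced HEK293 T-REx cells expressing force-coupled D1 were plated overnight at 30 C, dye-loaded for calcium, and read kinetically. Compounds were pinned in, then an EC80 dopamine challenge followed after 180 s to reveal antagonism.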

[6] = Validation screen for small molecules that induce genotoxicity in human embryonic kidney (HEK293T) cells expressing luciferase-tagged ELG1 (AID 493106)
In short: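 HEK293T cells expressing luciferase-tagged ELG1 were exposed to compound or DMSO vehicle for 16 hr at 37 °C, 5% CO2. Genotoxic stress raises ELG1 levels, so increased luciferase signal after ONE-Glo addition and 30 min at room temperature marks hits.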

[7] = molecular target: ATPase family AAA domain-containing protein 5 (Homo sapiens) (UniProt Q96QE3); assay: Validation screen for small molecules that inhibit ELG1-dependent DNA repair in human embryonic kidney (HEK293T) cells expressing luciferase-tagged ELG1 (AID 493107); also: nearly all actives have a fitted effect of over 70% in size; also: potency is read from the fitted curve at half-maximal effect
Sequence of ATPase family AAA domain-containing protein 5 (Homo sapiens) (Q96QE3 whole entry, looked up, the tested form may be a part): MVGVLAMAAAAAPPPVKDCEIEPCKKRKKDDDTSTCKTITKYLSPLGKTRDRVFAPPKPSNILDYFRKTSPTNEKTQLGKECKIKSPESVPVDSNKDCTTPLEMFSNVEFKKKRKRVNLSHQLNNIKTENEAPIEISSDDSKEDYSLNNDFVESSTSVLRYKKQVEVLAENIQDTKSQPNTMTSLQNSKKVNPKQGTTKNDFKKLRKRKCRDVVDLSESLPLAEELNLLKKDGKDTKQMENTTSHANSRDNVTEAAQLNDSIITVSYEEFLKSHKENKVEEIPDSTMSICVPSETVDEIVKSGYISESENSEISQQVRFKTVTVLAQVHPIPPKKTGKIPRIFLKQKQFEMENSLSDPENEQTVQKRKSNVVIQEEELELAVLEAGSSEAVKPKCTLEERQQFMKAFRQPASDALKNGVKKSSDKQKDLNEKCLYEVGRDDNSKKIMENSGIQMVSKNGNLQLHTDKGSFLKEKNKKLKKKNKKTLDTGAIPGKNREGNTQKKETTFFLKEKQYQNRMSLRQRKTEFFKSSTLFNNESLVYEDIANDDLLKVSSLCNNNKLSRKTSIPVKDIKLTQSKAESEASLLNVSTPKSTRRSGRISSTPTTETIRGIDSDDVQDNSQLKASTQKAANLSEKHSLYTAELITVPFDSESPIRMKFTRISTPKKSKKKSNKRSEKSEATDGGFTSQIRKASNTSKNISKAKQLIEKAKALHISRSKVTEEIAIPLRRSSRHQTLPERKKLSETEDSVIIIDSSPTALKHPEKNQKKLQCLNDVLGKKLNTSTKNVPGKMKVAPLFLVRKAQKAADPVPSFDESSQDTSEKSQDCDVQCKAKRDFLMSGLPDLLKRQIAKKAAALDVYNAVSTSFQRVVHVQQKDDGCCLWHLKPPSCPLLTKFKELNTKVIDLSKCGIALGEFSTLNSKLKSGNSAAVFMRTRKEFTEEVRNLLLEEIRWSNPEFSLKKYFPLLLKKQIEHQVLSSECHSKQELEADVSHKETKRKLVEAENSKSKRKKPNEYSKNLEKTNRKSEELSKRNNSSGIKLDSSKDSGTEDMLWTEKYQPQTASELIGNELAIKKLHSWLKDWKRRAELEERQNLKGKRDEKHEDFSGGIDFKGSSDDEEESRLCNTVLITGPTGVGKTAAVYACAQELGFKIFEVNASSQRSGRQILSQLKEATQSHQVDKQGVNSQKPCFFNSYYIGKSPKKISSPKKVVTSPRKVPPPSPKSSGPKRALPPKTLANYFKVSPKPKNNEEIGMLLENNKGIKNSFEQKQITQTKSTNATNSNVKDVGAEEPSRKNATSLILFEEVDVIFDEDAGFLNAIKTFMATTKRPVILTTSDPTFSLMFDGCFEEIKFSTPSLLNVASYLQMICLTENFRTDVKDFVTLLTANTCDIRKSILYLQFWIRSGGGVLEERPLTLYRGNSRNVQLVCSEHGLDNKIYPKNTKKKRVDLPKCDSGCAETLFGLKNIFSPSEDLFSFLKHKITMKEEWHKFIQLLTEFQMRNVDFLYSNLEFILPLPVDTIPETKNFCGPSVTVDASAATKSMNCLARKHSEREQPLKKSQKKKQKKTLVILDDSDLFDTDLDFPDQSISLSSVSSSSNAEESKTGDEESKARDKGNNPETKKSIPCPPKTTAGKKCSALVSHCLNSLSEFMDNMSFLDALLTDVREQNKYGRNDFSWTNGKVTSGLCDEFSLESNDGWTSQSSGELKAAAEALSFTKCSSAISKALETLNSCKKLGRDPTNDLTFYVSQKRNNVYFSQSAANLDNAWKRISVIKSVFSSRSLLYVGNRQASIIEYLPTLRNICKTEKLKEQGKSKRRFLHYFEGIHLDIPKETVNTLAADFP
In short: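 HEK293T cells expressing luciferase-tagged ELG1 were co-treated with 5-fluorouridine and compound or DMSO for 16 hr at 37 °C, 5% CO2. Luciferase activity was then read with ONE-Glo after 30 min at room temperature; suppressed signal indicates blocked ELG1 function.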

[8] = molecular target: Thyrotropin-releasing hormone receptor (Homo sapiens) (UniProt P34981); assay: qHTS for Small Molecule Agonists and Allosteric Enhancers of Human TRH Receptor: Validation Screen for Agonists (AID 493127;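 active = calcium activation more than 3 SD above the typical response in the agonist read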;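 also: intracellular calcium rise by fluo-8 fluorescence before TRH EC20 addition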); details: TRH receptor agonist cell assay; at 2 µM; stronger effect = higher value
Sequence of Thyrotropin-releasing hormone receptor (Homo sapiens) (P34981 whole entry, looked up): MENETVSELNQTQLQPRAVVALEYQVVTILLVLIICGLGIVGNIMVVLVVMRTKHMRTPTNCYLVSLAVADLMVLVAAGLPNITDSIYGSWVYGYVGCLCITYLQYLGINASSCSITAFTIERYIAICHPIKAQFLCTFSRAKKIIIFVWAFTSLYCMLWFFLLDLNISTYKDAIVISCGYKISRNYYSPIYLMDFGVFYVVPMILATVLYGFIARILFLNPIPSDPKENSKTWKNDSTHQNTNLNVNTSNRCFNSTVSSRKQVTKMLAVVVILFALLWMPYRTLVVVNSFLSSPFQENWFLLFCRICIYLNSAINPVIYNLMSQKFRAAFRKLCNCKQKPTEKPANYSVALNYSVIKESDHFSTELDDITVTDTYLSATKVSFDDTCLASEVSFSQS
In short: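 TRHR-expressing cells were plated overnight in serum-containing medium, then loaded with fluo-8 calcium dye at room temperature for 30 min–1.5 h. After a 10 s baseline, compound was pin-transferred and calcium fluorescence (ex 480/em 530) read kinetically for agonist response.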

[9] = Nrf2 qHTS screen for inhibitors: Validation (AID 493153; active = well fitted inhibition curve with a large enough effect in the main read-out, with a control signal flat, not every such curve was filed as active); details: Potency: luciferase luminescence; viability change: measured here: cytotoxicity max response
In short: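 A549 cells carrying an ARE-driven firefly luciferase reporter, in 5% FBS OPTI-MEM, were treated with compounds in concentration-response for 18-24 h at 37°C. Viability was read by CellTiter-Fluor fluorescence, then Nrf2 activity by luciferase luminescence.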

[10] = qHTS for Inhibitors of Cell Surface uPA Generation: Validation Assay (AID 493164);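 also: RAW 264.7 macrophage cells exposed to compound for 18 h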
In short: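 RAW 264.7, 4000 cells/well, o/n plating; cpd 7-pt 1:5 dilution 2.45 nM–38.3 uM final; 18 h, 37 C/5% CO2; ATP-Lite, 5 s luminescence exposure.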

[11] = Validation screen for small molecules that induce DNA re-replication in SW480 colon adenocarcinoma cells (AID 504364)
In short: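 SW480 cells seeded at 250 per well were exposed to compound or DMSO for 48 hr at 37 C, 5% CO2, then stained with Hoechst for 40 min. DNA content per nucleus was imaged (405 nm ex, 500-530 nm em).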

[12] = molecular target: Phosphoglycerate kinase, glycosomal (Trypanosoma brucei brucei) (UniProt P07378); assay: qHTS Validation Assay to Find Inhibitors of Phosphoglycerate Kinase (AID 504547); also: potency is read from the fitted curve at half-maximal effect
In short: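 Inhibition of the enzyme is judged by a Kinase-Glo Plus luminescent signal following a one-hour incubation at room temperature. Because 1,3-BPG is unstable, it is made in situ by GAPDH at 100nM final; no-PGK wells define the baseline.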

[13] = molecular target: phosphoglycerate mutase (Leishmania major) (UniProt Q4Q090); assay: qHTS Validation Assay to Find Inhibitors of Phosphoglycerate Mutase (AID 504548); details: Potency: inhibition qHTS; also: series mostly up to about 58 µM
Sequence of phosphoglycerate mutase (Leishmania major) (Q4Q090 1-553): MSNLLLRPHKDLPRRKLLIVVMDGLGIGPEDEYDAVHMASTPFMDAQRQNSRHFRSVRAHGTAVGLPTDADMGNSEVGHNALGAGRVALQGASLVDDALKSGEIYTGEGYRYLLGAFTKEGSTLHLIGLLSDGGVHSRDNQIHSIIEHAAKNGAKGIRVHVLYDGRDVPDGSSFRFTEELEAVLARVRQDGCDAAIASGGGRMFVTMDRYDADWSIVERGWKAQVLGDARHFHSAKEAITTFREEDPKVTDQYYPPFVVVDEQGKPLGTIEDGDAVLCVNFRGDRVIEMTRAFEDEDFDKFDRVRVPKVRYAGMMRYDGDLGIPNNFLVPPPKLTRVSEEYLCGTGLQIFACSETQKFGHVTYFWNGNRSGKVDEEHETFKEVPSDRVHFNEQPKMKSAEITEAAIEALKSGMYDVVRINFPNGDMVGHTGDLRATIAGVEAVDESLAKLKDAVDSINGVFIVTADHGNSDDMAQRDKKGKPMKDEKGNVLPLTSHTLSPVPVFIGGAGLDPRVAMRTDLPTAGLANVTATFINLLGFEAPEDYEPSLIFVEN
In short: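 Lm PGAM 1.25nM final; 100 mM TEA pH 7.6, 5 mM MgCl2, 0.01% Tween-20; 45 min RT; Kinase-GloPlus, 10 min; end-point luminescence. Enzyme-free wells as negative controls.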

[14] = molecular target: Ubiquitin carboxyl-terminal hydrolase 1 (Homo sapiens) (UniProt O94782); assay: Inhibitors of USP1/UAF1: Pilot qHTS (AID 504865); also: nearly all actives have a fitted effect of over 35% in size; also: potency is read from the fitted curve at half-maximal effect
In short: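 1nM USP1/UAF1 + cpd, 15 min RT; start w/ Ub-Rho 150nM final; kinetic FL 480/540 nm, 6 reads q60 s. Buffer 50mM HEPES pH 7.8, 0.5mM EDTA, 1mM TCEP, 0.01% Tween-20, 0.1 mg/ml BSA.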

[15] = qHTS for Inhibitors of ATXN expression: Validation (AID 588378); also: series mostly up to about 57 µM; nearly all actives have a fitted effect of over 75% in size
In short: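 Cells: HEK293-ATXN2-FFLuc, phenol-red free DMEM, 2 h attachment. Compound pin-transfer, 24 h, 37 degrees C, 5% CO2. CellTiter-Fluor 30 min, Ex405/Em525; Bright-Glo 5 min, luminescence 2 s exposure.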

[16] = molecular target: Peptidyl-prolyl cis-trans isomerase NIMA-interacting 1 (Homo sapiens) (UniProt Q13526); assay: qHTS Validation Assay to Find Inhibitors of Pin1 (AID 504536; active = well fitted inhibition curve with a large enough effect in the polarisation, with a control signal flat, not every such curve was filed as active; the % refers to the polarisation)
Sequence of Peptidyl-prolyl cis-trans isomerase NIMA-interacting 1 (Homo sapiens) (Q13526 whole entry, looked up): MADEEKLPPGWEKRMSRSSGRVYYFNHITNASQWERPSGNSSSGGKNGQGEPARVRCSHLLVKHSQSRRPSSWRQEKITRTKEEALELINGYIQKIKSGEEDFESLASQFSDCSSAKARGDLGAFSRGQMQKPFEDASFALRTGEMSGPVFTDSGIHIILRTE
In short: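 Fluorescence polarization competition: compounds (titration) displace HiFluor-488-labeled Pin1-1b peptide from Pin1 (0.3 uM final) in pH 7.5 HEPES buffer with DTT, 10 min at room temperature; %Activity normalized to no-enzyme wells, curves fitted.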

[17] = qHTS for Inhibitors of ATXN expression: Validation of Cytotoxic Assay (AID 588349)
In short: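 HEK293 cells were dosed with titrated compounds for 72 hr at 37 degrees C. Viability was read by CellTiter Glo luminescence, with intracellular ATP as the marker of cell survival.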

[18] = molecular target: Galactokinase (Homo sapiens) (UniProt P51570); assay: qHTS Validation Assay for Inhibitors of Human Galactokinase (GALK) (AID 493189)
Sequence of Galactokinase (Homo sapiens) (P51570 whole entry, looked up): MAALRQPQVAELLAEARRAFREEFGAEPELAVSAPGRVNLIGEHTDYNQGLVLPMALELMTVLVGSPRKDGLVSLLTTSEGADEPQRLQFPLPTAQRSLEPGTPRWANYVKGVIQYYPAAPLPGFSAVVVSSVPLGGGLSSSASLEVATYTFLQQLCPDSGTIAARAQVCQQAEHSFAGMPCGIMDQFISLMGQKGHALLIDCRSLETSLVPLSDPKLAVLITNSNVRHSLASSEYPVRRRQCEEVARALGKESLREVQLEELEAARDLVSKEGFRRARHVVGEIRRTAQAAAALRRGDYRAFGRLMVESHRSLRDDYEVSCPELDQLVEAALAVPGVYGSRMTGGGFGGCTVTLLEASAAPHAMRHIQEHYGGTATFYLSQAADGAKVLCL
In short: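 Luminescence from leftover ATP (Kinase-Glo Plus, 10 min) served as read-out after a 1 h room-temperature reaction of 5 nM GALK, 100 uM galactose and 35 uM ATP at pH8.0.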

Row | Compound | outcome [1] | outcome [2] | Potency [3] | Potency [4] | Potency [5] | Potency [6] | Potency [7] | activation [8] | Potency [9] | viability change [9] | outcome [10] | Potency [11] | Potency [12] | Potency [13] | Potency [14] | Potency [15] | Potency [16] | Potency [17] | Potency [18]
1 | COc1cc(/C=C(\C#N)C(=O)c2ccc(O)c(O)c2)cc(I)c1O | inactive | inactive | 14.1 µM (active) | 3.66 µM (active) | inactive | inactive | inactive | 53.1% (active) | inactive | -22% | inactive | inactive | 2.13 µM (active) | inactive | 50.1 µM (active) | inactive | – | – | –
2 | O=c1[nH]c2cc(Cl)ccc2c(O)c1-c1ccc(Oc2ccccc2)cc1 | inactive | inactive | inactive | inactive | inactive | inactive | inactive | 0.5% (inactive) | – | – | inactive | inactive | inactive | inactive | inactive | inactive | inactive | inactive | –
3 | NC(C(=O)N[C@@H]1C(=O)N2C(C(=O)O)=C(Cl)CS[C@H]12)c1ccccc1 (stereo partly drawn) | inactive | inactive | inactive | inactive | inactive | inactive | inactive | 0.938% (inactive) | inactive | 1.5% | inactive | inactive | inactive | – | inactive | inactive | inactive | inactive | –
4 | COC1(C2=NCCN2)COc2ccccc2O1 (stereo not drawn) | inactive | inactive | inactive | inactive | inactive | inactive | inactive | 1.62% (inactive) | inactive | -0.853% | inactive | inactive | inactive | inactive | inactive | inactive | inactive | inactive | –
5 | COc1ccccc1N1CCN(CCCCN2C(=O)c3ccccc3C2=O)CC1 | inactive | inactive | inactive | inactive | 10 µM (active) | inactive | inactive | -3.44% (inactive) | inactive | 4.76% | inactive | inactive | – | inactive | inactive | inactive | inactive | inactive | inactive
6 | C=C1C(=O)O[C@@H]2[C@H]3O[C@]3(C)CCC=C(C)CC[C@@H]12 | inactive | inactive | inactive | inactive | inactive | inactive | 25.9 µM (active) | -0.125% (inactive) | – | – | inactive | inactive | inactive | inactive | inactive | – | inactive | – | inactive
7 | N[C@@H](CS(=O)O)C(=O)O | inactive | inactive | inactive | inactive | inactive | inactive | inactive | 0.688% (inactive) | inactive | -0.201% | inactive | inactive | – | inactive | inactive | inactive | inactive | inactive | inactive
8 | COC(=O)[C@H](NC(=O)c1cc(-c2ccccc2)nc2ccccc12)c1ccccc1 | inactive | inactive | inactive | inactive | inactive | inactive | – | -5.81% (inactive) | inactive | -11.1% | inactive | inactive | inactive | inactive | inactive | inactive | inactive | inactive | –
9 | COCc1nc2c([nH]1)c(=O)n(C)c(=O)n2CC(C)C | inactive | inactive | inactive | inactive | inactive | inactive | – | 0.875% (inactive) | inactive | 1.53% | inactive | inactive | inactive | inactive | inactive | inactive | inactive | inactive | inactive
10 | CC(=O)C(C)=O | inactive | inactive | inactive | inactive | inactive | inactive | inactive | – | inactive | -3.11% | inactive | inactive | inactive | inactive | inactive | inactive | inactive | inactive | inactive
11 | O=c1[nH]c(=O)c2nc3ccccc3nc2[nH]1 | inactive | inactive | inactive | inactive | inactive | inactive | – | 3.81% (inactive) | inactive | -5.91% | inactive | inactive | inactive | – | – | inactive | – | inactive | inactive
12 | NC1CCN(O)C1=O (stereo not drawn) | inactive | inactive | inactive | inactive | inactive | inactive | – | 0.875% (inactive) | inactive | 4.05% | inactive | inactive | inactive | inactive | – | inactive | inactive | inactive | inactive
13 | NC1(C(=O)O)CC1 | inactive | inactive | inactive | inactive | inactive | inactive | – | 0.688% (inactive) | inactive | 4.01% | inactive | inactive | inactive | inactive | – | inactive | inactive | inactive | inactive
14 | CCOC(=O)C12CC1/C(=N/O)c1ccccc1O2 (stereo not drawn) | inactive | inactive | inactive | inactive | inactive | inactive | – | -3.94% (inactive) | inactive | 1.91% | inactive | inactive | inactive | – | inactive | inactive | inactive | inactive | –
15 | CCCCS(=N)(=O)CC[C@H](N)C(=O)O (stereo partly drawn) | inactive | inactive | inactive | inactive | inactive | inactive | – | -2.62% (inactive) | inactive | 0.751% | inactive | inactive | inactive | inactive | inactive | inactive | inactive | inactive | –
